Among the data in patent US20220289795, “EFFICIENT METHOD FOR PREPARING PPR PROTEIN AND USE OF THE SAME” (EditForce, Inc., published 2022) are binding signal values, retold here.

Experiment in all cases: RPB-ELISA
Holding throughout (details): tags: N-terminal luciferase, C-terminal 6xHis; label: 5'-biotin; ssRNA
On the technique in general: ELISA stands for enzyme-linked immunosorbent assay.

In one test the target is T1, v3.1_PPR7 (Artificial Sequence).
T1 chain: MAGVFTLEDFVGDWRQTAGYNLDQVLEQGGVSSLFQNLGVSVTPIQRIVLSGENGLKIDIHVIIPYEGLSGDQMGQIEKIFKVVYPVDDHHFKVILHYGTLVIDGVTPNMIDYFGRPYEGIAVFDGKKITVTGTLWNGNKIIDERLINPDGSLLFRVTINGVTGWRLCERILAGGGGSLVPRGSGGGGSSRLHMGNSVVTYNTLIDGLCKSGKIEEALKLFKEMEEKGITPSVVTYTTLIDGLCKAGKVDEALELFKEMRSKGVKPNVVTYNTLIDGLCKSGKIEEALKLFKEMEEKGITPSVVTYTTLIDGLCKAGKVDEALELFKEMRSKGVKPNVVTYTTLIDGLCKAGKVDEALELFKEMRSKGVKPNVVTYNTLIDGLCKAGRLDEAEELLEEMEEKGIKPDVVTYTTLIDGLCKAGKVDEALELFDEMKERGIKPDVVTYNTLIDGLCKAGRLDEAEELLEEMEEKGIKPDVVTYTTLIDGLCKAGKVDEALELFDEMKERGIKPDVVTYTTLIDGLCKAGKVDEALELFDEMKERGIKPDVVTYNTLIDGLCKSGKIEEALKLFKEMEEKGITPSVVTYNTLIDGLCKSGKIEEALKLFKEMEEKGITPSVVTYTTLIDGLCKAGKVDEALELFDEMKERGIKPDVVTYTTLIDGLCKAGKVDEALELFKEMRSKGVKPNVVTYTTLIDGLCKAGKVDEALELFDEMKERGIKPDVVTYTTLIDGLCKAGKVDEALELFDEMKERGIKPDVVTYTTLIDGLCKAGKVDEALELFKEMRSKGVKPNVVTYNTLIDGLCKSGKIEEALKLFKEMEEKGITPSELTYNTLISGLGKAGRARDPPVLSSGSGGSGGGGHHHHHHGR
A digest of the protocol: (§1)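 5′-biotinylated 30-base RNA probes (18-base target) immobilised on streptavidin plates, then bound 30 min at RT by E. coli lysate with luciferase-fused PPR protein (1.5×10⁸ LU/μL) in Tris pH 7.6 buffer. Binding = luminescence minus no-RNA background.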

Another test addresses T2, NL_v2_PPR20 (Artificial Sequence).
T2 chain: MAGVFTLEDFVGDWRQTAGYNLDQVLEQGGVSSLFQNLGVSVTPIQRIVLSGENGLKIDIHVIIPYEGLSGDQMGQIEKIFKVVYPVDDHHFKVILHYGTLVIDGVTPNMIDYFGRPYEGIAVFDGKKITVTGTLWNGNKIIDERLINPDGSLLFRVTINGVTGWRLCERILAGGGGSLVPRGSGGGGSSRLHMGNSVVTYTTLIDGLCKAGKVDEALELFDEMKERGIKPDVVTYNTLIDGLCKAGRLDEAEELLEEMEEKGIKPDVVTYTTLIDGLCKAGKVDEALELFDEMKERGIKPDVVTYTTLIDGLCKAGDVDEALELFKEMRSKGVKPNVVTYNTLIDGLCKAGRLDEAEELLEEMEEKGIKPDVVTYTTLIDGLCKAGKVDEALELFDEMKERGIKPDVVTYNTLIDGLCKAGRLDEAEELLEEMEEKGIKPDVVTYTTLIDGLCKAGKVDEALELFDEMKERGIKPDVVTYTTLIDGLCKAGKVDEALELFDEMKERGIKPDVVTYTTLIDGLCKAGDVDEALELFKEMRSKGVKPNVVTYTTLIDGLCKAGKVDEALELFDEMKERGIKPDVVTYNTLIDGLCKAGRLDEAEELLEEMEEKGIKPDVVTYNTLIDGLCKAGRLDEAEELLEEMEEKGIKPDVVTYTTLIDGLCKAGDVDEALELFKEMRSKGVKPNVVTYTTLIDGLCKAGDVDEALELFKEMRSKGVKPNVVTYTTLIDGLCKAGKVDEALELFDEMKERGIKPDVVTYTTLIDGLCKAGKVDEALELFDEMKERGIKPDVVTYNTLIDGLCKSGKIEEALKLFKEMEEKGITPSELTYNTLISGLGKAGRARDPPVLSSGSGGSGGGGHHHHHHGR
A digest of the protocol: (§2)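 5′-biotinylated 30-base RNA probes holding 18-base targets were captured on streptavidin plates, blocked, then bound 30 min at room temperature with E. coli lysate of luciferase-fused PPR protein (1.5×10⁸ LU/μL) in Tris-HCl pH 7.6 buffer. After washing, luminescence minus no-RNA background gave binding power.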

The next test has as its target T3, NL_v2_PPR22 (Artificial Sequence).
T3 chain: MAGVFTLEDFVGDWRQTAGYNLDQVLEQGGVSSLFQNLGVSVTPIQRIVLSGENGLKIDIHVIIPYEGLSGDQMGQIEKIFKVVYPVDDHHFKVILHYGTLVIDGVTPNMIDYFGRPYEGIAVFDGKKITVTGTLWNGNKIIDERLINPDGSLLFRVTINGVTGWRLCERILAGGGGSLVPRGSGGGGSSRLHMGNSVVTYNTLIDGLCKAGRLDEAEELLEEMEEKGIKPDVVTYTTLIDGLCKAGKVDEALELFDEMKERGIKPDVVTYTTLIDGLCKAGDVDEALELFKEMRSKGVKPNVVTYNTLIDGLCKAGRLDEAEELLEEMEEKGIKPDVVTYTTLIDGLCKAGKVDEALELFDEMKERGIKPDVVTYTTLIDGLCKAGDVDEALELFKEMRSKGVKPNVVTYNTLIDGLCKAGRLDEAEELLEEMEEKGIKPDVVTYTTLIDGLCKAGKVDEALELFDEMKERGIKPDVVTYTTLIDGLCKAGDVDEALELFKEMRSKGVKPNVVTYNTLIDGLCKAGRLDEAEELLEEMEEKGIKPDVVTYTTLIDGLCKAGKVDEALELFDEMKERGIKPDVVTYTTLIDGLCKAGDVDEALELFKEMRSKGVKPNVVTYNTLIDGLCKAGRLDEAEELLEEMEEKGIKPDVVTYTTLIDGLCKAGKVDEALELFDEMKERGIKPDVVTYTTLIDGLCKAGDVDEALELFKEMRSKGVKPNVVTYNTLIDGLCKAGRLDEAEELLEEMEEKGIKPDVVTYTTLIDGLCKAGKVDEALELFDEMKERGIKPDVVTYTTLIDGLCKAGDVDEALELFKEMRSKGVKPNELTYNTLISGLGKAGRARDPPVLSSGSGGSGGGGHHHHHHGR
A digest of the protocol: as §2

In the next test the target is T4, NL_v2_PPR16 (Artificial Sequence).
T4 chain: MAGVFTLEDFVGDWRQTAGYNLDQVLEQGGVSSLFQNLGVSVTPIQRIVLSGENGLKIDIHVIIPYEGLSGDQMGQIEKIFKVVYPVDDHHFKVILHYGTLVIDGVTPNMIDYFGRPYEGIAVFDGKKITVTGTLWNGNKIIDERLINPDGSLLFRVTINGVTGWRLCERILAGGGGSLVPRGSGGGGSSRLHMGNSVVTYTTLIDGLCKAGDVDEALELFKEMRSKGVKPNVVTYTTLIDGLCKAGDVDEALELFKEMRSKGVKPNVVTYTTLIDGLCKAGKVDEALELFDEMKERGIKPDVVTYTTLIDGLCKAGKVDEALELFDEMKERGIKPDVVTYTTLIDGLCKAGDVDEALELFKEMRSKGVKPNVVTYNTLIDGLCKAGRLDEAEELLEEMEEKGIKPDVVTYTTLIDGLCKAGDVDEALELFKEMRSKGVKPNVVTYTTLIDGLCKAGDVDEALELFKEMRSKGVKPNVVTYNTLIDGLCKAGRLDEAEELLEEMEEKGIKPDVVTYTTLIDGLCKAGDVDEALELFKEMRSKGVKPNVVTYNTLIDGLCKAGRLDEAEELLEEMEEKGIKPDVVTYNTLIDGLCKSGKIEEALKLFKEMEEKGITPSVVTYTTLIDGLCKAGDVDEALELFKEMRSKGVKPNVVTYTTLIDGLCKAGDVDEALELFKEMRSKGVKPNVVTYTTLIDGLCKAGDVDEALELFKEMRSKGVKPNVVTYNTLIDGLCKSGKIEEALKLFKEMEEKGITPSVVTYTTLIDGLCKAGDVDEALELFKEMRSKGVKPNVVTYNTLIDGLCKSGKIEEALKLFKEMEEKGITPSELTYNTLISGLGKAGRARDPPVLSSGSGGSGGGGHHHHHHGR
A digest of the protocol:
as §2

For a further test, the target named is T5, v3.1_PPR22 (Artificial Sequence).
T5 chain: T3 chain with D283K, D388K, D493K, D598K, D703K, D808K
Summed up: as §1

Positions count from the first letter of the chain named.

For GGUUAGAGAUACAGUGUG, the binding signal with v3.1_PPR7 came to 23.4 log2 luminescence.

As for GUCAGAGGGUUCUGGAUU, the binding signal in the test with v3.1_PPR7 was 21.3 log2 luminescence.

For the sequence GUGGGGGUGGUAGGAAAU, the binding signal in the test with NL_v2_PPR20 was 22.4 log2 luminescence; in the test with NL_v2_PPR22, 21 log2 luminescence; in the test with NL_v2_PPR16 it was 22.1 log2 luminescence; with v3.1_PPR7 it was 24.2 log2 luminescence; with v3.1_PPR22, 20.8 log2 luminescence.

Turning to GACUCAGGAAUCGGCUCU, the binding signal with v3.1_PPR7 is 21 log2 luminescence.

As to GGUGGUGAGGCCCUGGGC, the figures for the binding signal with NL_v2_PPR20, in the test with v3.1_PPR7 and with v3.1_PPR22 were 21.1 log2 luminescence, 23.8 log2 luminescence and 20.9 log2 luminescence, respectively.
